Reference: PMC4552634, “A New Set of Chemical Starting Points with Plasmodium falciparum Transmission-Blocking Potential for Antimalarial Drug Discovery” (PLoS ONE, 2015)
Where two headings read alike, the source gives them in different places. Among all 13,000 compounds or so, about 3,200 (25%) showed an effect of 50% or more. This is one part of the list.

Tested on: P. falciparum stage V gametocytes
Set-up: BacTiter-Glo ATP luminescence viability of purified stage V gametocytes in 384-well plates, per cent inhibition versus DMSO
Details: 48 h, 5 µM, inhibitor

Row | SMILES | % Inhibition | % Inhibition (% Inhibition)
1 | NC(N)=Nc1nc(-c2cccc(NC(=O)NCC(c3ccccc3)c3ccccc3)c2)cs1 [TCMDC-139555] | -30.72% | 
2 | O=C(Nc1cc(F)cc(F)c1)N1CCOC(CCN2CCC3(CCc4ccccc43)CC2)(c2ccc(Cl)c(Cl)c2)C1 (stereo not drawn) [TCMDC-135331] | -8.718% | 
3 | Fc1c(CNCC2CCN(CC3CCCCC3)CC2)cccc1C(F)(F)F [TCMDC-141348] | 4.763% | 
4 | OC(CNc1ccnc(Nc2ccccc2)n1)c1ccc(C(F)(F)F)cc1 (stereo not drawn) [TCMDC-136598] | -1.002% | 
5 | NC(N)=NC(=O)Nc1cc(Br)c(Br)c(Br)c1 [TCMDC-137506] | -8.388% | 
6 | O=[N+]([O-])c1cccc(CNCC2CCN(Cc3ccc(C(F)(F)F)cc3)CC2)c1 [TCMDC-141209] | 21.63% | 
7 | CC(=O)C1(c2ccccc2)CCN(CCC2(c3ccc(Cl)c(Cl)c3)CN(C(=O)C3CCCC3)CCO2)CC1 (stereo not drawn) [TCMDC-135325] | -42.49% | 
8 | COC(=O)COc1cc(C(=O)NCCCCN2CCC(c3ccc4c(c3OC)CCCC4)CC2)ccc1-c1ccc(Cl)cc1 [TCMDC-134372] | 38.74% | 
9 | COc1cc(F)c2ncc(Cl)c(CCN3CCC(NCc4ccc5c(n4)NC(=O)CO5)CC3)c2c1 [TCMDC-135621] | -16.17% | 
10 | Cc1ccc(C)c(S(=O)(=O)NCC2CCN(Cc3ccc(O)cc3)CC2)c1 [TCMDC-141802] | 45.59% | 
11 | Cn1c(NCc2cc(F)cc3c2OCOC3)nc2cc(Nc3ccnc(Nc4cccc(CS(C)(=O)=O)c4)n3)ccc21 [TCMDC-134151] | -2.358% | 
12 | COc1ccc(NC(=O)c2ccc(C=Cc3ccc(C(F)(F)F)cc3)cc2)cc1N1CCN(C)CC1 [TCMDC-138674] | 15.84% | 
13 | CC(=O)Nc1ccc(C(=O)Nc2cccc(-c3ccc(-c4nc5ccc(C(F)(F)F)cc5[nH]4)cc3)c2)cn1 [TCMDC-136832] | 60.22% | 
14 | CC(=O)CC(=O)N1CCN(c2ccccc2)CC1 [TCMDC-125502] | -5.255% | 
15 | CN1CCC[C@@H](Oc2cc3c(cc2Br)CCN3C(=O)Nc2ccc(-c3ccncc3)c(Cl)c2)C1 [TCMDC-139237] | -19.19% | 
16 | COc1ccc(C(=O)CCC(=O)N(Cc2ccc(-c3ccc(CNCCc4ccc(S(C)(=O)=O)cc4)cn3)cc2)C2CC3CCC2C3)cc1F (stereo not drawn) [TCMDC-141515] | -37.66% | 
17 | CCCOc1ccc(CCNCCCCNCCc2ccc(OCCC)c3ccccc23)c2ccccc12 [TCMDC-137952] | 124.7% | 
18 | Fc1ccc2[nH]c(-c3ccc(-c4ccc(CN5CCC(CCN6CCCCC6)CC5)cc4)s3)nc2c1 [TCMDC-133932] | 102.4% | 
19 | N#Cc1ccc2c(c1)CCN(CCC1CCC(NC(=O)c3cc4ccc(Br)cc4[nH]3)CC1)C2 (stereo not drawn) [TCMDC-139195] | -25.15% | 
20 | Clc1ccc(C2CCN(CCCOc3ccc4c(c3)CCNCC4)CC2)cc1 [TCMDC-141782] | 72% | 
21 | CO/C(=C\C=C\c1cc2cc(Cl)c(Cl)cc2[nH]1)C(=O)NCCCN1CCN(Cc2ccccc2)CC1 [TCMDC-139257] | -24.43% | 

Row | SMILES | % Inhibition | % Inhibition (% Inhibition)
22 | CCOc1cc(C(=O)Nc2cccnc2)ccc1-c1nc2cc(Cl)c(Cl)cc2[nH]1 [TCMDC-140059] | 1.839% | 
23 | CCOc1cc(C(=O)NC2CC(C)(C)N(C)C(C)(C)C2)ccc1-c1nc2cc(Cl)c(Cl)cc2[nH]1 [TCMDC-140058] | 24.71% | 
24 | O=C(/C=C/c1ccc(Cl)c(Cl)c1)NCCCCCN1CCN(C(=O)Nc2ccc(C(F)(F)F)cc2)CC1 [TCMDC-135734] | -55.55% | 
25 | CSc1nc2nc(C)c(Cc3cccc(F)c3)c(C)n2n1 [TCMDC-123765] | 1.864% | 
26 | CC(C)c1cccc(C(C)C)c1NC(=O)NNC(=O)c1ccc(CCN2CCC(c3nc(COCC(F)(F)F)c(-c4ccc(F)cc4)o3)CC2)cc1 [TCMDC-131908] | -22.37% | 
27 | CCNc1cc(C(=O)N[C@@H](Cc2ccccc2)[C@H](O)CNC2CCC(C)(C)CC2)cc(N2CCCCS2(=O)=O)c1 [TCMDC-135108] | 43.04% | 
28 | Cc1noc(C)c1-c1ccc2c(Nc3ccc(C#N)cc3)c(C(N)=O)cnc2c1 [TCMDC-136029] | 27.78% | 
29 | COc1ccc2nccc([C@@H](O)CN3CCC(NC(=O)c4ccc(Cl)c(OC)c4)CC3)c2c1 [TCMDC-141113] | -17.86% | 
30 | O=C(C=Cc1ccc(-c2nc3ccccc3[nH]2)cc1)NC1CCN(Cc2ccccc2)CC1 [TCMDC-140400] | -89.03% | 
31 | CC(C)CNCc1ccc(-c2cccc(CN(C(=O)CCC3CCCC3)C3CCN(Cc4ccccc4)CC3)c2)cc1 [TCMDC-140551] | 80.54% | 
32 | OC1CCCN(Cc2cccc(-c3ccc(-c4nc5ccccc5[nH]4)cc3)c2)C1 (stereo not drawn) [TCMDC-133817] | -22.44% | 
33 | Cc1ccccc1C1CCN(C2CCC(NC(=O)C3=Cc4ccccc4OC3)CC2)CC1 (stereo not drawn) [TCMDC-133553] | -49.51% | 
34 | Cc1cccc2[nH]c(=O)c([N+](=O)[O-])c(O)c12 [TCMDC-131384] | -28.29% | 
35 | CC1(C)N=C(N)NC(Nc2ccc(Cl)cc2)=N1 [TCMDC-124268] | 26.51% | 
36 | CCN(CCNC(=O)C1CCN(c2cc(-c3cccc(C)c3)ncn2)CC1)Cc1ccccc1 [TCMDC-124739] | 86.1% | 
37 | COc1ccc2ncc(F)c(CCN3CC(O)C(CNCc4nc5c(cc4Cl)OCC(=O)N5)C3)c2n1 (stereo not drawn) [TCMDC-136076] |  | 36.95%
38 | CCc1cccc2sc(N3CCN(C(=O)c4ccc([N+](=O)[O-])o4)CC3)nc12 [TCMDC-124317] | 88.03% | 
39 | O=C(Nc1cccc(-c2cccc(-c3nc4ccccc4[nH]3)c2)c1)c1ccncc1 [TCMDC-136955] | 6.238% | 
40 | COCCNCc1ccc(-c2ccc(CN(C(=O)Nc3ccccc3)C3CCN(Cc4ccccc4)CC3)cc2)cc1 [TCMDC-140600] | 51.26% | 
41 | COc1ccc2nc(C)cc(Nc3ccc(Oc4ccc5ccccc5c4)c(Cl)c3)c2c1 [TCMDC-124209] | -14.35% | 
42 | COc1cc(SC)ccc1C(=O)N1CC(C)CC(C)C1 (stereo not drawn) [TCMDC-123656] | 27.35% | 
